Common to all, as to assay: DAPPL (digital affinity profiling via proximity ligation, sequencing); 10 mM Tris-HCl pH 7.5, 50 mM NaCl, 1 mM DTT, 4% glycerol, room temperature, 30 min; GST-TFs on glutathione beads, 16-mer random dsDNA library, 0.1% formaldehyde crosslink after washing; high values mean tight binding
In one assay the target is T1, FLI1 (Homo sapiens, UniProt Q01543 1-452).
T1 sequence: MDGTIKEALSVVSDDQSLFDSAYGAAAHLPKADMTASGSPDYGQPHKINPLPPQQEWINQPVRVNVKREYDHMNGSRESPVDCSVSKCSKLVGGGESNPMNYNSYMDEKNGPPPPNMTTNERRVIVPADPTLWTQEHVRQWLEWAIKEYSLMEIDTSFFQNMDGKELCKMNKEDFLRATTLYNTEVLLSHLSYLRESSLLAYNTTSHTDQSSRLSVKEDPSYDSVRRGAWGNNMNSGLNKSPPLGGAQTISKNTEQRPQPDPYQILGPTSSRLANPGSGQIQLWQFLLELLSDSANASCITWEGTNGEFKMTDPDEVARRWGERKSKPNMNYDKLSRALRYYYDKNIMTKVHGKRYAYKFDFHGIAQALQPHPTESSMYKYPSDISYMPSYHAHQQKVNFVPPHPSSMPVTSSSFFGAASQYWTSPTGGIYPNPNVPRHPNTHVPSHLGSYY
The conditions noted are these: protein: recombinant; tags: N-terminal GST; dsDNA, one strand shown. An outline of the steps: (§1)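 Yeast served to express human transcription factors as GST fusions, which were then captured on glutathione beads and labelled with DNA barcodes. Pooled with a tag-only sample, they were incubated with 200 nmole of a 16-mer random double-stranded DNA library for 30 min at room temperature in Tris/NaCl/DTT/glycerol buffer, washed, crosslinked with 0.1% formaldehyde, ligated by proximity, amplified by PCR and sequenced. Dividing each hexamer's read frequency for a factor by its frequency for the tag-only sample gives the binding signal.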

In another assay the target is T2, ELK1 (Homo sapiens, UniProt P19419 1-428).
T2 sequence: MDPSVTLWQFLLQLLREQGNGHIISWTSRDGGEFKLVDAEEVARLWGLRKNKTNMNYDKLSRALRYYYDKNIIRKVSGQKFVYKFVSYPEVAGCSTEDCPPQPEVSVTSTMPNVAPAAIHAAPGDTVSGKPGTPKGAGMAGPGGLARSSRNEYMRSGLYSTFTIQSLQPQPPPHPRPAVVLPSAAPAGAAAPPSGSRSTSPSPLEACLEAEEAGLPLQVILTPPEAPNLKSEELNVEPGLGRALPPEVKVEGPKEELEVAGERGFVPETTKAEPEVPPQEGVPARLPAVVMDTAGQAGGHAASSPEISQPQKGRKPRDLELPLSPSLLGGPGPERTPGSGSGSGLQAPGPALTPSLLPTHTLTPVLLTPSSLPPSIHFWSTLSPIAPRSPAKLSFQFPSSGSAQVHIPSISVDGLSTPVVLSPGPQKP
Conditions: protein: recombinant; tags: N-terminal GST; dsDNA, one strand shown. Summed up: as §1

A further assay addresses T3, GABPA (Homo sapiens, UniProt Q06546 1-454).
T3 sequence: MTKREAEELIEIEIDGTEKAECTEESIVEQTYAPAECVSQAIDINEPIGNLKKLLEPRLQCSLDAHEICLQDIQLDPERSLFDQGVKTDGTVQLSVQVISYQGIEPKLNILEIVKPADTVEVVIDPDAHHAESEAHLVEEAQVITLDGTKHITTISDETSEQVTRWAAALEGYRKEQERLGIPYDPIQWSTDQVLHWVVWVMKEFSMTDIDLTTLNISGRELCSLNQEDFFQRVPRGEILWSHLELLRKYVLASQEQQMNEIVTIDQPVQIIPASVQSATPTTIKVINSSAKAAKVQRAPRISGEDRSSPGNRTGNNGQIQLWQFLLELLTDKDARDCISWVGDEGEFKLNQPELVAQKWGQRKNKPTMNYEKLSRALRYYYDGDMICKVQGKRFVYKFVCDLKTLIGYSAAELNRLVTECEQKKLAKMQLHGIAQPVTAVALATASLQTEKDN
The conditions noted are these: protein: recombinant; tags: N-terminal GST; dsDNA, one strand shown. Summed up:
as §1

The target of another assay is T4, ERG (Homo sapiens, UniProt P11308 1-479).
T4 sequence: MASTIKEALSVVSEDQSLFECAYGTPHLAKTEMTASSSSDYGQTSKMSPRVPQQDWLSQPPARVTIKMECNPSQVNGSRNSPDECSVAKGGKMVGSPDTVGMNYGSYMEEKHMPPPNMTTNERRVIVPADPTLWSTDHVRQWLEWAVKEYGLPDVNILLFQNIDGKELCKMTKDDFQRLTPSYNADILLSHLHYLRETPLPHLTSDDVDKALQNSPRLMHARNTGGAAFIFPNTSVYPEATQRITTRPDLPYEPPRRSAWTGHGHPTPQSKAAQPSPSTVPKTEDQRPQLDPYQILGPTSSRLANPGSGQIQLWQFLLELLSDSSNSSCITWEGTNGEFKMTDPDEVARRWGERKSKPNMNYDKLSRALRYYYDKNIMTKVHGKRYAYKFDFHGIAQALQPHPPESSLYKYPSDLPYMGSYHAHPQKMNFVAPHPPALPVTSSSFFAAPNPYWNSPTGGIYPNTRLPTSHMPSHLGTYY
Conditions: protein: recombinant; tags: N-terminal GST; dsDNA, one strand shown. An outline of the steps: as §1

For a further assay, the target named is ELF1 (Homo sapiens, UniProt P32519 1-619). Conditions: protein: recombinant; tags: N-terminal GST; dsDNA, one strand shown. An outline of the steps: as §1
The next assay deals with T5, EHF (Homo sapiens, UniProt Q9NZC4 1-300).
T5 sequence: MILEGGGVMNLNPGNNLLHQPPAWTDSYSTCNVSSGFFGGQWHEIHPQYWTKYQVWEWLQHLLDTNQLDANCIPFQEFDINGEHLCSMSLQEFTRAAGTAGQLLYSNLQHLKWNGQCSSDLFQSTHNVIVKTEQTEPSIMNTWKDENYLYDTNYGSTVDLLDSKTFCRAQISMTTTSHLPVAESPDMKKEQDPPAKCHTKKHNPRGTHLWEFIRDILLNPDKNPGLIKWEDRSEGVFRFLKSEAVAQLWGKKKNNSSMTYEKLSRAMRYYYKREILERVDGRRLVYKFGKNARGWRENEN
Conditions: protein: recombinant; tags: N-terminal GST; dsDNA, one strand shown. Summed up:
as §1

A further assay deals with SPI1 (Homo sapiens, UniProt P17947 1-270). Conditions: protein: recombinant; tags: N-terminal GST; dsDNA, one strand shown. An outline of the steps: as §1
In a further assay the target is SPIB (Homo sapiens, UniProt Q01892 1-262). The conditions noted are these: protein: recombinant; tags: N-terminal GST; dsDNA, one strand shown. An outline of the steps: as §1
The target of the next assay is T6, ELK3 (Homo sapiens, UniProt P41970 1-407).
T6 sequence: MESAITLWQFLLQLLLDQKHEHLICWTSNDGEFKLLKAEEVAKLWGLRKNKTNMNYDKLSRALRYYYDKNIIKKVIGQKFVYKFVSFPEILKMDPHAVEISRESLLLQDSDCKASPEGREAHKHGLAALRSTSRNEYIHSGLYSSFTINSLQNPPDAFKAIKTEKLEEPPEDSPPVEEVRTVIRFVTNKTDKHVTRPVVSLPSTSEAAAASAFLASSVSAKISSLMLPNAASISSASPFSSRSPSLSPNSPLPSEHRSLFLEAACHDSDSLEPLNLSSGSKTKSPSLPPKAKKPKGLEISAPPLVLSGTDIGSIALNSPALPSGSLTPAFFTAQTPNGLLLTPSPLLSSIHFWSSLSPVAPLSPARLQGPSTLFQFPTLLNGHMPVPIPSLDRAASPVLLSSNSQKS
Conditions: protein: recombinant; tags: N-terminal GST; dsDNA, one strand shown. Summed up:
as §1

In the next assay the target is T7, FEV (Homo sapiens, UniProt Q99581 1-238).
T7 sequence: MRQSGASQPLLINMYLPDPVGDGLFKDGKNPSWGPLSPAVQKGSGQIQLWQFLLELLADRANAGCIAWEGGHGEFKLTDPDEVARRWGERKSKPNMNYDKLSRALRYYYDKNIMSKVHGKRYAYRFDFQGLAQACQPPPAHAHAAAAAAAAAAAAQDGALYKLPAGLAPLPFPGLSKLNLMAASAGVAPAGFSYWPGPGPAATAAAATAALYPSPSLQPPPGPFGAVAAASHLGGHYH
The conditions noted are these: protein: recombinant; tags: N-terminal GST; dsDNA, one strand shown. Summed up:
as §1

The target in the next assay is ETV5 (Homo sapiens, UniProt P41161 1-510). The conditions noted are these: protein: recombinant; tags: N-terminal GST; dsDNA, one strand shown. An outline of the steps:
as §1

The next assay deals with HSF1 (Homo sapiens, UniProt Q00613 1-529). The conditions noted are these: protein: recombinant; tags: N-terminal GST; chain copies: 3; dsDNA, one strand shown. Summed up:
as §1

A further assay concerns the target T8, SPIC (Homo sapiens, UniProt Q8N5J4 1-248).
T8 sequence: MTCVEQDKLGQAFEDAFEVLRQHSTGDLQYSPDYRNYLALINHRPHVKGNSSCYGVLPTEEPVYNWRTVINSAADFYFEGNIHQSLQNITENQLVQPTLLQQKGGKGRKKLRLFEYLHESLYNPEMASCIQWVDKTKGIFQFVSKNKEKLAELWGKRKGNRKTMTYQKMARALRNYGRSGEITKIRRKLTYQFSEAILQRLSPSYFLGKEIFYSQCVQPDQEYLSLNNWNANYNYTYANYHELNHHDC
Conditions: protein: recombinant; tags: N-terminal GST; dsDNA, one strand shown. An outline of the steps: as §1

Another assay concerns the target ELF4 (Homo sapiens, UniProt Q99607 1-663). The conditions noted are these: protein: recombinant; tags: N-terminal GST; dsDNA, one strand shown. Summed up:
as §1

A further assay addresses T9, ELK4 (Homo sapiens, UniProt P28324-2 1-405).
T9 sequence: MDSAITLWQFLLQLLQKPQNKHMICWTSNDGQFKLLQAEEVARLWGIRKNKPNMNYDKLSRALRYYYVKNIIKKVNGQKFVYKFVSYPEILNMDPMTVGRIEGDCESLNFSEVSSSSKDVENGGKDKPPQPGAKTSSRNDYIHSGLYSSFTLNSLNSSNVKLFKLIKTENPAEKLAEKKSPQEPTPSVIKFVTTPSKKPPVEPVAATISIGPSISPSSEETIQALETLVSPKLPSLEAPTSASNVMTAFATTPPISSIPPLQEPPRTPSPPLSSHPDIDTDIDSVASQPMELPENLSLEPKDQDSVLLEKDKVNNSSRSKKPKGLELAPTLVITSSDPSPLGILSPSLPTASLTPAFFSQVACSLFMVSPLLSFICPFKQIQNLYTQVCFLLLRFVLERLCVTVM
The conditions noted are these: protein: recombinant; tags: N-terminal GST; dsDNA, one strand shown. Summed up: as §1

The next assay has as its target T10, ETV2 (Homo sapiens, UniProt O00321 1-342).
T10 sequence: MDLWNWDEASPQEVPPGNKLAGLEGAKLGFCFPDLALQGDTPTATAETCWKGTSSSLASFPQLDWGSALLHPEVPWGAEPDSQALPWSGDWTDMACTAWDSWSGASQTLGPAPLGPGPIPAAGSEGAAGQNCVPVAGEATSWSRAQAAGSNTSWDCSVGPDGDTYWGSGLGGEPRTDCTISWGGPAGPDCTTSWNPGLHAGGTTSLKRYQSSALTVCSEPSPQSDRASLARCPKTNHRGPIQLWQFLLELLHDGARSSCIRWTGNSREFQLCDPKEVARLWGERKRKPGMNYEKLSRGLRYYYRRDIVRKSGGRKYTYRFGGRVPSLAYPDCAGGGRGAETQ
The conditions noted are these: protein: recombinant; tags: N-terminal GST; dsDNA, one strand shown. An outline of the steps: as §1

Another assay addresses T11, ELF3 (Homo sapiens, UniProt P78545 1-371).
T11 sequence: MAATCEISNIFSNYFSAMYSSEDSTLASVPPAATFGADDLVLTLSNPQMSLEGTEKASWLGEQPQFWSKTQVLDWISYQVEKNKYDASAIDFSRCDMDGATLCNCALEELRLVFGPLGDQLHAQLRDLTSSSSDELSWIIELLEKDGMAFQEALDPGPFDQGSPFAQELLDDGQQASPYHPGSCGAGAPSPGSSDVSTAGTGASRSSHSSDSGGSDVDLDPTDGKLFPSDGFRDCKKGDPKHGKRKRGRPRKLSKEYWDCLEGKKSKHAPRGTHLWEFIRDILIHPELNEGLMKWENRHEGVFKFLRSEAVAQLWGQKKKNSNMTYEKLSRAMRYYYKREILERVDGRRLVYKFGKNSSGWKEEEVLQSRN
Conditions: protein: recombinant; tags: N-terminal GST; dsDNA, one strand shown. Summed up:
as §1

Another assay deals with CRX (Homo sapiens, UniProt O43186 1-299). Conditions: protein: recombinant; tags: N-terminal GST; dsDNA, one strand shown. An outline of the steps: as §1
A further assay concerns the target ETV1 (Homo sapiens, UniProt P50549 1-477). The conditions noted are these: protein: recombinant; tags: N-terminal GST; dsDNA, one strand shown. Summed up:
as §1

Sequence of ELF1 (P32519 whole entry): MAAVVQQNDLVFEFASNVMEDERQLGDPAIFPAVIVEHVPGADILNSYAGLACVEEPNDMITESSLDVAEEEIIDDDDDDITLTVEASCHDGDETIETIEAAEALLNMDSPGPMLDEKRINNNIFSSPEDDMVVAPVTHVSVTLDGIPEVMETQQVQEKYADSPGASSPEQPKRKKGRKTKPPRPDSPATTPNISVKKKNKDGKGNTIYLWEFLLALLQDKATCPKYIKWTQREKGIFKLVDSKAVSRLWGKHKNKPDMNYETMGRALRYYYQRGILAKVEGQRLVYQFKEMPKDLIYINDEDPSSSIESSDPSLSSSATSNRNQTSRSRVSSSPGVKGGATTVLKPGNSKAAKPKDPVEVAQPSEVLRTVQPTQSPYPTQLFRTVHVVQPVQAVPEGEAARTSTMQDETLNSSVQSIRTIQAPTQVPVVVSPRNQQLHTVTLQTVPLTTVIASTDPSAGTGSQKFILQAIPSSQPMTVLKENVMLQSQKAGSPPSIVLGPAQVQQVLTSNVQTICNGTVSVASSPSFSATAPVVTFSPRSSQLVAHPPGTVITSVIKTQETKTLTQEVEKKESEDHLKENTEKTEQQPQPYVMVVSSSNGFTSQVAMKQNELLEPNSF
Sequence of ELF4 (Q99607 whole entry): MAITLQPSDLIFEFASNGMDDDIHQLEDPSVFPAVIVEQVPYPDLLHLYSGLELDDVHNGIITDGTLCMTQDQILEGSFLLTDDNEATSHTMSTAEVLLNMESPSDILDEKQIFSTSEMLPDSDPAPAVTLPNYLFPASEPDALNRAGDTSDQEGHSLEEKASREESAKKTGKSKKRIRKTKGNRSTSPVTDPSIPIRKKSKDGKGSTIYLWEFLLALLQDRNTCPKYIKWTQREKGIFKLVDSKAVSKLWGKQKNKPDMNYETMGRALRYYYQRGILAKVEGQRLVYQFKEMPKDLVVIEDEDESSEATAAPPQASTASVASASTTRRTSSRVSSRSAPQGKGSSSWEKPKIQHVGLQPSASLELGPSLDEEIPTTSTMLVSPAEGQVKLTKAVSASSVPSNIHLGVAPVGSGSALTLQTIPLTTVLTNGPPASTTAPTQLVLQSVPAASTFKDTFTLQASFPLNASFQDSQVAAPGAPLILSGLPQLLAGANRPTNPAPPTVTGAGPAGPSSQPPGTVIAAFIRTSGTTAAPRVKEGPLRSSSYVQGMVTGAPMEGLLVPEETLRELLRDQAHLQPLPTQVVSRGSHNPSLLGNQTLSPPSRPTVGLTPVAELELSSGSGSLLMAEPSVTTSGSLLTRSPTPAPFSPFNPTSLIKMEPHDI
Sequence of SPIB (Q01892 whole entry): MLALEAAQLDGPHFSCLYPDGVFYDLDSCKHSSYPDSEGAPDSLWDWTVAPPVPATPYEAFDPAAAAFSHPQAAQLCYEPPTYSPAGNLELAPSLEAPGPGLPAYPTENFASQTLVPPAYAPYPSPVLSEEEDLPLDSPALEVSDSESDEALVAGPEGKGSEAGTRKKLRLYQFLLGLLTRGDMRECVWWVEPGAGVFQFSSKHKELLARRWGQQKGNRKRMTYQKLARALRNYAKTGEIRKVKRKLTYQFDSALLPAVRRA
Sequence of CRX (O43186 whole entry): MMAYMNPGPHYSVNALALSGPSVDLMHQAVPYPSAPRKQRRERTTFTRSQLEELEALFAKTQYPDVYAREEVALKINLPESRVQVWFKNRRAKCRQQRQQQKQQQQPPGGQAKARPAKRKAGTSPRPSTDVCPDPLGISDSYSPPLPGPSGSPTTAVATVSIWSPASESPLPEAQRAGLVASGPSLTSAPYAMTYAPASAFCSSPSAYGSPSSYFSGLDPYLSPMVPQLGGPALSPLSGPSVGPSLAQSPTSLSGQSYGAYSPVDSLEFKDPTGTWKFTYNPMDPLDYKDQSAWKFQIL
Sequence of ETV1 (P50549 whole entry): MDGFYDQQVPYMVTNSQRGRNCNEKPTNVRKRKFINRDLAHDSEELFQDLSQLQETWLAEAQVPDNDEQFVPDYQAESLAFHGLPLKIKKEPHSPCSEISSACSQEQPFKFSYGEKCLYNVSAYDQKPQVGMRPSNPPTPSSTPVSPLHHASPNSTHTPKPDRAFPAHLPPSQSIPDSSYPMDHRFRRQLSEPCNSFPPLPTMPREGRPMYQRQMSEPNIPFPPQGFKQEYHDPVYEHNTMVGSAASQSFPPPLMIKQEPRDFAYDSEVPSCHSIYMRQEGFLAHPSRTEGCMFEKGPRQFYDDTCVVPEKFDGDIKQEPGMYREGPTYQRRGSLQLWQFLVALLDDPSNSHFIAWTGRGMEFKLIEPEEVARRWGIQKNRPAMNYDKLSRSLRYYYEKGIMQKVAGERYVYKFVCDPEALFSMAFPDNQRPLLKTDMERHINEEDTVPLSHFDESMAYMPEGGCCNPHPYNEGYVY
Sequence of HSF1 (Q00613 whole entry): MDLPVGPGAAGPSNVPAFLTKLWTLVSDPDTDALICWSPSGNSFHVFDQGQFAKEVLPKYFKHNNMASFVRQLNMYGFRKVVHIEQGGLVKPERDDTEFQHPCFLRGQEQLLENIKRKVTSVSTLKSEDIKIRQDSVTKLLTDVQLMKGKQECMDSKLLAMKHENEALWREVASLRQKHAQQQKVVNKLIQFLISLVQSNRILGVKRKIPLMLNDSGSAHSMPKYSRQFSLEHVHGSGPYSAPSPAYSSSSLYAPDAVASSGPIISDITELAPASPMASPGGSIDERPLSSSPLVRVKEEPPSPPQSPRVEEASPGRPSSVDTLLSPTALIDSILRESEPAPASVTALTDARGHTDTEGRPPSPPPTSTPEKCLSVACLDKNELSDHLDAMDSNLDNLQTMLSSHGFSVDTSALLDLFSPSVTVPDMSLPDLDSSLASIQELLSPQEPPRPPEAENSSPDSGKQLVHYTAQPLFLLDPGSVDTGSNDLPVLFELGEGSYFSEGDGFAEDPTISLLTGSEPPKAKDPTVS
Sequence of ETV5 (P41161 whole entry): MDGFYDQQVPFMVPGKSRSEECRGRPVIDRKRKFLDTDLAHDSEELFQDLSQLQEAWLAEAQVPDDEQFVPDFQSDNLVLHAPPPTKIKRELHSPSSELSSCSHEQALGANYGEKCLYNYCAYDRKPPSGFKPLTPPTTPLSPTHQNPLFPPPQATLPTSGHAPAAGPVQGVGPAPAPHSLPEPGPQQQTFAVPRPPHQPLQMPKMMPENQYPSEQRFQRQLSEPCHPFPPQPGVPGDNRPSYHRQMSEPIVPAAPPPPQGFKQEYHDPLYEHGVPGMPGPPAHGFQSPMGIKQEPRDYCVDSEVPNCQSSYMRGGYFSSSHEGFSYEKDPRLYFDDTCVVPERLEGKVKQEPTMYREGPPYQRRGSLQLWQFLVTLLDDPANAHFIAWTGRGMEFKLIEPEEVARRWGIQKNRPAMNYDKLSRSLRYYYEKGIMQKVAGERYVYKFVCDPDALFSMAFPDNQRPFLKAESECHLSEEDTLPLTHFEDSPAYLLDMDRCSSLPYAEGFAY

Take CTCGCG: the binding signal in the assay with FLI1 was 1.47 fold enrichment (6-mer frequency, TF over GST control); with ELK1, 1.35 fold enrichment (6-mer frequency, TF over GST control); in the assay with GABPA, 1.55 fold enrichment (6-mer frequency, TF over GST control); in the assay with ERG, 1.42 fold enrichment (6-mer frequency, TF over GST control); with ELF1, 1.41 fold enrichment (6-mer frequency, TF over GST control); with EHF, 1.32 fold enrichment (6-mer frequency, TF over GST control). Also, the binding signal was 1.39 fold enrichment (6-mer frequency, TF over GST control) with SPI1; 1.45 fold enrichment (6-mer frequency, TF over GST control) with SPIB; 1.34 fold enrichment (6-mer frequency, TF over GST control) in the assay with ELK3; 1.35 fold enrichment (6-mer frequency, TF over GST control) with FEV; 1.48 fold enrichment (6-mer frequency, TF over GST control) with ETV5; 1.55 fold enrichment (6-mer frequency, TF over GST control) with HSF1. The binding signal in the assay with SPIC was 1.3 fold enrichment (6-mer frequency, TF over GST control); in the assay with ELF4, 1.48 fold enrichment (6-mer frequency, TF over GST control); in the assay with ELK4 it was 1.59 fold enrichment (6-mer frequency, TF over GST control); with ETV2 it was 1.39 fold enrichment (6-mer frequency, TF over GST control); with ELF3, 1.53 fold enrichment (6-mer frequency, TF over GST control); in the assay with CRX, 1.3 fold enrichment (6-mer frequency, TF over GST control). In addition, the binding signal with ETV1 was 1.47 fold enrichment (6-mer frequency, TF over GST control).
